# High-throughput results: PubChem BioAssay, National Center for Advancing Translational Sciences (NCATS)
# Shown are actives, neighbours in structure and some others; about 1.9% of the full set was active somewhere.
# ClpP mod = qHTS Assay for Activators of ClpP | purified B. subtilis ClpP, FRET peptide cleavage, 20 min | Potency, µM (highest dose often 57.5 µM), for inactives: at the top dose activity change, negative = active | 340,000 tested, 1.9% active; active = well fitted falling curve with a large enough effect; inconclusive = small, poorly fitted or top-dose-only effect; inactive = no such curve, though single readings can be large or run the other way; note: potency is the fitted concentration of half-maximal effect; the source files actives as falling curves though it sought activators and does not explain the sign; nearly all actives have a fitted effect of over 65% in size
# Target sequence (P80244 whole entry, looked up): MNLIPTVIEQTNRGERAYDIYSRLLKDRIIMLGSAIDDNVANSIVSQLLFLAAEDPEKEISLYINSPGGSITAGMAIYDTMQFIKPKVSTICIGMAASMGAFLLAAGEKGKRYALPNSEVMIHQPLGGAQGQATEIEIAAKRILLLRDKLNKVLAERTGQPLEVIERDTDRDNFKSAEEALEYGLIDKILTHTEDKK
#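 FRET quenching reversal measured ClpP activation: 10 microg/mL B. subtilis ClpP at pH 8 with the FRET-FV decapeptide, read at 430 nm after 320 nm excitation. The 20-min minus 0-min signal was scaled between DMSO/no-enzyme wells and ADEP (5.8 microM final).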
# Epigenetic derep = Quantitative High-Throughput Screen for Regulators of Epigenetic Control; murine LDR cells, GFP reporter derepression, 30 h; 280,000 tested, 0.2% active; Potency, µM (highest dose often 53.9 µM), for the others: top-dose GFP activation, most hits filed as activators; active = well fitted activation curve with a large enough effect; inconclusive = small, poorly fitted or top-dose-only effect; note: potency is the fitted concentration of half-maximal effect; % of control where 0% means no effect; nearly all actives have a fitted effect of over 60% in size
#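 Derepression of a silenced CMV-GFP reporter in murine LDR cells is scored by enumerating GFP-positive cells with a laser-scanning microplate cytometer after 30 hours of treatment at 37 C.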
# Menin-MLL FL inh = qHTS Assay for Inhibitors Targeting the Menin-MLL Interaction in MLL Related Leukemias: Competition With Fluorescein Labeled MLL-derived Peptide. 290,000 tested, under 10 active. Fluorescence polarization, fluorescein-MLL peptide displacement from menin. FP activity change, % at 61.4 µM. AID 1766, 2009; active = well fitted curve in the direction sought with a large enough effect in the polarisation, not every such curve was filed as active; inconclusive = small, poorly fitted or top-dose-only effect, or effect the other way, or a change in a side signal; inactive = no such curve, though single readings can be large or run the other way; the % refers to the polarisation; note: % of control where 0% means no effect
# CXXC DNA block = qHTS Fluorescence Polarization Assay for Inhibitors of MLL CXXC domain - DNA interaction. Histone-lysine N-methyltransferase 2A (Homo sapiens), Q03164. MLL-CXXC / FITC-HOXA9 DNA fluorescence polarization. Potency, µM (top dose mostly 115 µM), inactives show at the top dose activity change, negative = inhibition, most hits filed as inhibitors. 290,000 tested, 0.037% active. AID 2662, 2010; active = well fitted inhibition curve with a large enough effect in the polarisation, with a control signal flat, not every such curve was filed as active; inconclusive = small, poorly fitted or top-dose-only effect, or effect the other way, or a change in a side signal; inactive = no such curve, though single readings can be large or run the other way; the % refers to the polarisation; note: potency is the fitted concentration of half-maximal effect
#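 Fluorescence polarization: 7 uM MLL-CXXC (stock) preincubated 5 min with compounds, then 50 nM fluorescein-HOX-A9 DNA (stock) added; 30 min ambient. Buffer 50 mM Tris-HCl pH 7.5, 50 mM NaCl, 1 mM DTT, 0.05% BSA.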
# Menin-MLL TR inh = qHTS Assay for Inhibitors Targeting the Menin-MLL Interaction in MLL Related Leukemias: Competition With Texas Red Labeled MLL-derived Mutant Peptide. Menin + Texas Red MLL mutant peptide, fluorescence polarization. Potency, µM (doses to about 61.6 µM), for the others: top-dose FP activity change, negative = inhibition, most hits filed as inhibitors. 270,000 tested, 0.23% active. AID 1768, 2009; active = well fitted inhibition curve with a large enough effect in the polarisation, with a control signal flat, not every such curve was filed as active; inconclusive = small, poorly fitted or top-dose-only effect, or effect the other way, or a change in a side signal; inactive = no such curve, though single readings can be large or run the other way; the % refers to the polarisation; note: potency is the fitted concentration of half-maximal effect; % of control where 0% means no effect
# PINK1 expr mod = A Quantitative High throughput Screen to Identify Chemical Modulators of PINK1 Expression. PINK1 immunofluorescence, high-content cytometry, 24 h. Potency, µM (series often up to 76.6 µM), for inactives: top-dose activation (PINK1 increase), hits mostly activators. 410,000 tested, 0.2% active. AID 624263, 2012; active = well fitted activation curve with a large enough effect; inconclusive = small, poorly fitted or top-dose-only effect; cell line not stated here; note: potency is the fitted concentration of half-maximal effect; % of control where 0% means no effect; nearly all actives have a fitted effect of over 65% in size
#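 Stable cell line, 250 cells/well, 12 h attachment; compounds pinned at 5 concentrations, 24 h; CCCP control. Fixed with nuclear dye, primary antibodies 12 h at 10 degrees C, secondary plus cell stain; laser-scanning cytometer read.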
# Numbers without * were called inactive; ? = inconclusive; . = not tested or not shown; [ ] = another dose, or the depositor's remark.
SMILES,ClpP mod,Epigenetic derep,Menin-MLL FL inh,CXXC DNA block,Menin-MLL TR inh,PINK1 expr mod
COc1cc2cc(CN(CCO)S(=O)(=O)c3ccccc3Cl)c(=O)[nH]c2cc1OC,28µM*,-7%,-2,0%,5%,0%[38.3 µM]
C=CCN1CC[C@@H](O)C(=C)S1(=O)=O,0%,.,.,.,.,.
COc1ccc(-c2nc3cc(C)ccc3cc2CN(C(=O)c2ccc(C)s2)C2CC2)cc1OC,.,.,.,.,.,-1%
Cc1ccccc1CCNC(=O)c1cc(C2CC2)nc2c1cnn2C(C)C,3%,.,.,.,.,4%
O=C(O)c1ccc(NC(=O)c2cccc(C(=O)Nc3ccc(C(=O)O)cc3)n2)cc1,1%,.,9,4%,-29%,1%
O=C(O)c1ccccc1NCc1ccsc1,.,.,5,-1%,-9%,-1%
O=c1c(/C=C(\O)c2ccc(F)cc2)nc2ccccc2n1-c1ccccc1,1%,13µM*,?,?,-7%,28%
CCOC(=O)c1c(Nc2ccc(Cl)cc2)sc(/C=C2\C=Nc3ccccc32)c1O,0%,7.1µM*,2,9%,?,10µM*
CCCCN(c1ccccc1)c1ncnc2c1cnn2-c1ccc(Cl)cc1,?,0%,.,.,.,1%
C/C(=N\NC(=O)c1ccc(CSc2cccc3cccnc23)cc1)C1CCCCC1,28µM*,1%,6,14%,18%,-1%
O=C(N/N=C/c1ccccc1)c1[nH]c2ccc(Br)cc2c1-c1ccccc1,22µM*,1%,1,4%,-1%,15%
CCC1CN(Cc2cccn2-c2ccccn2)Cc2cc(OC)ccc2O1 (configuration not stated),.,.,.,.,.,0%
COc1ccc(NC(=O)c2ccc3c(c2)c(C)c(C)n3Cc2ccc(F)cc2)c(OC)c1,22µM*,0%,.,.,.,5%
NC(=O)C1CCN(c2nc(C3CC3)nc3c2nnn3Cc2ccccc2)CC1,-8%,-1%,1,6%,-2%,7%[38.3 µM]
COc1ccc(C2CC(c3ccccc3)Oc3c(C)ccc(C)c32)cc1 (configuration not stated),.,.,-5,.,23%,.
Cc1ccccc1Oc1ncnc2oc(-c3ccccc3)cc12,32µM*,0%,4,20%,20%,1%
CCCCn1c(NC(=O)c2ccc(Br)o2)c(S(=O)(=O)c2ccccc2)c2nc3ccccc3nc21,-20%,-1%,5,2%,.,0%[38.3 µM]
COc1ccc(C2=Nc3ccccc3N(C(=O)c3ccc4c(c3)OCO4)C2C(=O)NCc2ccccc2)cc1 (configuration not stated),5%,.,.,.,.,.
CN(C)CCCNC(=O)/C=C/c1ccc2c(c1)OCO2,16µM*,-1%,1,4%,-10%,-1%
COc1ccc(-c2ccc(C(=O)Nc3ccccc3)c3occc23)c(C)c1,?,.,.,.,.,4%
N#Cc1c(-c2ccco2)cc(-c2ccc(F)cc2)nc1N,35µM*,-1%,13,0%,?,8%
O=C(O)c1ccc(CSc2nnc(-c3ccc(Cl)cc3)o2)cc1,0%,.,0,-9%,18%,0%
CCN1/C(=C/c2cccc[n+]2C)Sc2ccc(OC)cc21,0%,.,?,59%,-21%,25µM*
CCN(CC)Cc1c(O)ccc2c(=O)c(-c3ccc4c(c3)OCCO4)coc12,28µM*,-2%,-1,-6%,7%,-1%
O=C(CCc1ccccc1)Nc1nnc(-c2ccccn2)o1,22µM*,2%,-1,-4%,2%,5%
SMILES,ClpP mod,Epigenetic derep,Menin-MLL FL inh,CXXC DNA block,Menin-MLL TR inh,PINK1 expr mod
Cc1cc(C)c(-c2cc(C(F)(F)F)no2)c(=O)[nH]1,18µM*,-8%,3,12%,39%,-1%[38.3 µM]
O=C1CCCc2c1[nH]c1ccc(CN3CCCCC3)cc21,28µM*,0%,-1,11%,-7%,0%[38.3 µM]
CC(C)(C)NC(=S)NNC(=O)c1cccc(Br)c1,6%,18µM*,1,-3%,27%,2%
CCCCCCCCOc1ccccc1C(=O)Nc1ccc(C(=O)OCC[N+](C)(CC)CC)cc1,.,.,0,?,-10%,.
O=C(NCc1cccnc1)c1cnn(-c2ncc3c(n2)-c2ccccc2CCC3)c1C1CC1,.,.,.,.,.,0%
Nc1ccccc1-c1ccccc1N,7.9µM*,-1%,4,2%,-1%,-5%
O=C(NC1CCCC1)c1cc(Cl)ccc1[N+](=O)[O-],-1%,-1%,.,-5%,-18%,0%
CCCCC/C=C\C/C=C\C[C@H](O)/C=C/C=C\CCCC(=O)O,.,1%,1,.,7%,.
Cc1cccc(N2C(=O)N(c3ccccc3C)C3CS(=O)(=O)CC32)c1 (configuration not stated),28µM*,-2%,-5,-5%,-2%,0%
CSc1nnc(-c2cc(-c3ccc(C)cc3)nc3ccccc23)o1,35µM*,0%,1,21%,7%,5%
COc1ccc(NC(=O)CCSc2nc(-c3ccc(OC)cc3)cc(C(F)(F)F)n2)cc1,-13%,-1%,.,.,.,4%
COc1ccc(N2CCN(C(=O)CCn3cnc4onc(-c5ccc(F)cc5)c4c3=O)CC2)cc1,-2%,-2%,.,.,.,2%
COCCNC(=O)CSCc1nc(-c2ccc(SC)cc2)oc1C,25µM*,-1%,1,0%,?,1%[38.3 µM]
COc1ccc(-c2nc3c(c4c2C[C@H](c2ccccc2)OC4)CN(S(=O)(=O)c2ccc4c(c2)OCCN4C)CC3)c(C)c1,.,.,-1[11.7 µM],.,-8%[11.7 µM],.
CCn1cc(C(=O)NCc2ccco2)c(=O)c2cc(F)c(N3CCN(C(=O)c4ccco4)CC3)cc21,28µM*,-2%,3,1%,-13%,-1%
COc1ccc(-c2cccc3c2OC(CNC(=O)c2ccc4c(c2)OCO4)C3)nn1 (configuration not stated),.,.,.,.,.,2%
Cc1ccc(S(=O)(=O)N2CCc3nc(COc4ccccc4)c4c(c3C2)CO[C@@H](C)C4)cc1,.,.,2[11.7 µM],.,0%[11.7 µM],.
Cc1nnc(NC(=O)C2CC(=O)N(c3ccc4c(c3)OCCO4)C2)s1 (configuration not stated),-1%,.,.,.,.,0%
CCOC(=O)Cc1c(C)nc2c(-c3ccc(Cl)cc3)c(C)[nH]n2c1=O,14µM*,0%,5,-3%,-20%,?
C(=C\c1ccc2ccccc2n1)/c1cccnc1,?,.,.,.,.,1%
